Where “and” joins values, the source holds several entries; their conditions need not be identical. Equal entries are not always repeated. Calls of active or inactive are those of the source. How the source made its calls: active means hit-call score of the fitted dose curve at least 0.9, where 1 is the maximum; inactive means score below 0.9.

A short description of the assay: BSK_4H_SRB: Viability Assessment in the BioMAP Diversity Plus: 4H Assay (AID 2283027).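 On AC50: curves fitted both ways versus DMSO so AC50 may be loss or gain.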 The following applies: primary human endothelial cells (HUVEC). On the procedure:
BSK_4H is a cell-based, multiplexed-readout assay that uses umbilical vein endothelium, a human vascular primary cell, with measurements taken at 24 hours after chemical dosing in a 96-well plate.BSK_4H_SRB is an assay component measured in the BSK_4H assay. It measures […] related to cell death using Sulforhodamine staining technology.Data from the assay component BSK_4H_SRB was analyzed into 1 assay endpoint. This assay endpoint, BSK_4H_SRB, was analyzed with bidirectional fitting relative to DMSO as the negative control and baseline of activity. Using a type of viability reporter, gain or loss-of-signal activity can be used to understand changes in the signaling. Furthermore, this assay endpoint can be referred to as a primary readout, because this assay has produced multiple assay endpoints where this one serves a signaling function. To generalize the intended target to other relatable targets, this assay endpoint is annotated to the cell morphology intended target family, where the subfamily is cell conformation.
The levels of cell surface (or secreted, indicated by the prefix "s") biomarker endpoints were measured by ELISA. Overt cytotoxicity to cells in confluent adherent cultures (all systems other than the BT system) was assessed by measuring total protein levels using sulforhodamine B (SRB) staining in parallel cultures at the time of biomarker measurements, indicated as SRB endpoints. For proliferation assays for adherent cell types, individual cell types are cultured at sub-confluence and relative cell numbers quantified by SRB staining at time points optimized for each system (48 h: 3C and CASM3C systems; 72 h: BT and HDF3CGF systems; 96 h: SAg system). SRB was performed by staining cells with 0.1% SRB after fixation with 10% TCA and reading wells at 560 nm.Viability and proliferation of PBMC (T cells) was quantified by Alamar Blue reduction for the SAg and BT systems. For PBMC viability (referred to as PBMC Cytotoxicity within the assay endpoint names), cells were plated (75,000/well in a 96-well plate) and then chemical samples added for 1 h before addition of activators, SEB and TSST-1 (20 ng/mL final concentration each). Cells were incubated for 90 h. Then, Alamar Blue (20 uL/well) (Invitrogen, Cat DAL1100) was added for 6 h, and the plates were read with a fluorescence microplate reader at 546/580 nm (excitation/emission). For PBMC proliferation, cells were plated and activated as above but incubated for only 16 h prior to addition of Alamar Blue. Plates were read after 6 h.
As for `CCCCN(CCO)CCO`, the result was inactive.

In the case of `CCCCCCCCCCCCS`, the AC50 (commonly the concentration at which the activity in the assay is half-maximal) is 29.6 µM (active).

Turning to `COc1ccccc1NC(=O)CC(C)=O`, the result was inactive.

Take `C#C[C@]1(O)CC[C@H]2[C@@H]3CCc4cc(O)ccc4[C@H]3CC[C@@]21C`: the half-maximal activity concentration (AC50) is 3.99 µM (active).

As for `OCCN1CCOCC1`, the result was inactive.

Consider `CC/C(=C(\c1ccccc1)c1ccc(OCCN(C)C)cc1)c1ccccc1`, for which the concentration at half-maximal activity (AC50) was 6.19 µM (active) and 8.06 µM (active).

Turning to `C=C(C)C(N)=O`, the outcome was inactive.

As for `CC(=O)OC(C)(C)C1CC=C(C)CC1` (stereo not given), the AC50 was 31 µM (active).

Take `CC(C)(CO)CO`: the result was inactive.

As to `CC1(C)[C@H](C=C(Cl)Cl)[C@H]1C(=O)OCc1cccc(Oc2ccccc2)c1`, the result was inactive.

`CCOC(=O)C=Cc1ccccc1`: the result was inactive.

As for `CCCCCCCCCC(=O)OCC`, the AC50 is 31.5 µM (active).

In the case of `CCC(=O)OCC=Cc1ccccc1`, the outcome was inactive.

Regarding `O=C1OC2(c3ccc(O)cc3Oc3cc(O)ccc32)c2ccccc21`, the outcome was inactive.

As to `NC(=O)c1c(Cl)cccc1Cl`, the outcome was inactive.

As to `CCCCCCCC1CCCC1=O` (stereo not given), the outcome was inactive.

As to `CC(C)CCCC(C)(C)O`, the outcome was inactive.

For `CC(C)Cc1ccc(C(C)C(=O)O)cc1` (stereo not given), the outcome was inactive.

Turning to `C=C(F)C(=O)OC(C(F)(F)F)C(F)(F)F`, the result was inactive.

Consider `O=C(c1ccc(OCCN2CCCCC2)cc1)c1c(-c2ccc(O)cc2)sc2cc(O)ccc12`, for which the AC50 is 33.2 µM (active).

On to `Nc1ccc(N)c([N+](=O)[O-])c1`, for which the result was inactive.

Consider `CCCCOCCOCCO`, for which the result was inactive.

For `O=S(=O)(O)C(F)(F)C(F)(F)OC(F)(F)C(F)(F)F`, the result was inactive.

`CC(C)(C)c1cccc(O)c1`: the outcome was inactive.

Turning to `CC=CC(=O)C1=C(C)C=CCC1(C)C`, the result was inactive.

For `c1ccc(Sc2ccccc2)cc1`, the AC50 was 31.1 µM (active).

Turning to `c1ccc(OCCOc2ccccc2)cc1`, the outcome was inactive.

As to `c1ccc2c(c1)-c1ccc3ccc4cccc5cc-2c1c3c45`, the result was inactive.

`CCOC(=O)CCCCCCCCC(=O)OCC`: the result was inactive.

Consider `O=S1(=O)CC(Cl)(Cl)C(Cl)(Cl)C1`, for which the AC50 was 0.992 µM (active).

In the case of `COC(=O)c1ccc(C(=O)OC)cc1`, the outcome was inactive.

For `CC(=O)c1ccc(C)cc1`, the outcome was inactive.

Take `C=C(C)C(=O)OCCC(F)(F)C(F)(F)C(F)(F)C(F)(F)C(F)(F)C(F)(F)C(F)(F)C(F)(F)F`: the result was inactive.

Take `CC(=O)CCC=C(C)CCC=C(C)C`: the result was inactive.

As for `CC1=CC(C)C(C=O)C(C)C1` (stereo not given) (tested in a mixture with another compound), the result was inactive.

For `C=C1CC/C=C(\C)CC[C@@H]2[C@@H]1CC2(C)C`, the AC50 was 31.9 µM (active).

As to `C[C@]12CC[C@@H]3c4ccc(O)cc4CC[C@H]3[C@@H]1CC[C@@H]2O`, the AC50 was 12.4 µM (active).

Take `CCCO[Si](OCCC)(OCCC)OCCC`: the outcome was inactive.

Consider `O=C(O)C(F)(F)C(F)(F)C(F)(F)C(F)(F)C(F)(F)C(F)(F)C(F)(F)C(F)F`, for which the result was inactive.

In the case of `CC(=O)OCC=C(C)CCC=C(C)CCC=C(C)C`, the outcome was inactive.

The values are drawn from PubChem BioAssay (EPA / NIEHS).
